In PubChem BioAssay (NCATS):
Records with an inconclusive call do not appear. A number with no mark means an inactive call. The call rests on the fitted dose curve; in most records, active means well fitted inhibition curve with a large enough effect; inconclusive means small, poorly fitted or top-dose-only effect; inactive means no such curve, though single readings can be large or run the other way.

These molecules were tested against Retinaldehyde dehydrogenase 3 (Homo sapiens) (UniProt P47895) (assay: qHTS for Inhibitors of the Aldehyde Dehydrogenase Family (ALDH1A3) Primary screen (AID 2061315;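 further: plate controls were DMSO vehicle for no effect and reference inhibitor for full effect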)). Details: ALDH inhibition qHTS; series mostly up to 56 µM; activity change, negative = inhibition: at the top concentration.

Compound | activity change, negative = inhibition
Oc1cc(-c2ccc(N3CCCCC3)nc2)cc2cccnc12 | 2.28%
CC(C)(C)c1ccc(-n2cnc3cc(C(=O)N4CCCCC4)ccc32)cc1 | -4.46%
CCOc1ccc(CCNC(=O)c2ccc3[nH]ccc3c2)cc1OCC | 3.51%
Clc1ccc(CSc2nc3ncc(Br)cc3[nH]2)cc1Cl | 8.94%
O=C([C@H](Cc1ccc(O[S+](=O)([O-])c2cccc3cnccc23)cc1)N[S+](=O)([O-])c1cccnc1)N1CCN(c2ccccc2)CC1 | -4.26%
CN(Cc1ccccc1)C(=O)C1CCN(Cc2cccc3ccccc23)CC1 | -4.88%
Cc1csc(CNc2ncnc3ccc(-c4ccc5c(c4)OCO5)cc23)c1 | 0.292%
Cc1cc(-c2ccccc2)nc2c(C(=O)Nc3ccc(Cl)c(Cl)c3)cnn12 | 11%
Brc1ccc(-c2csc(N3CCCCC3)n2)cc1 | 12.5%
CC(C)(C)OC(=O)NCC(=O)NNC(=O)C(C(=O)OCc1ccccc1)c1ccccc1 (stereo not given) | 12.9%
Cn1c2cc(C=O)sc2c2cnn(Cc3ccccc3F)c(=O)c21 | 7.38%
NC(=O)C1CCN(c2nc(-c3ccc(N)cc3)cs2)CC1 | -8.73%
C=C1C(=O)O[C@@H]2C[C@]3(C)[C@@H](CCC(C)O)[C@@H]3C[C@H]12 (stereo not given in full) | -9.57%
N[C@@H](Cc1ccc(OS(=O)(=O)c2ccccn2)cc1)C(=O)N1CCN(c2ccccc2)CC1 | -3.49%
Cc1cc(NS(=O)(=O)c2ccc(NC(=O)Cc3ccc4ccccc4c3)cc2)no1 | 2.03%
CCOC(=O)C1CCN(C(=O)C(C)(C)NC(=O)Nc2cccc(OC)c2)CC1 | -4.11%
CN(C)c1ccc(C2N=C(Nc3nc4ccccc4o3)NC3=C2C(=O)CCC3)cc1 (stereo not given) | 6.21%
COc1ccccc1C(=O)OCC#CCSc1nnc(-c2cccc3ccccc23)o1 | 24.3%
CC(C)(C)c1ccc(-c2nc(SCCCOc3ccccc3)n3[nH]c(=O)cc3n2)cc1 | 32.3%
N#Cc1c(-c2ccc(OCCOCCOCCNC(=O)CCCC[C@@H]3SC[C@@H]4NC(=O)N[C@@H]43)cc2)no[n+]1[O-] | -7.72%
Cc1nc(CCN(C)c2ncnc3ccc(-c4ccc5c(c4)OCO5)cc23)cs1 | 7.57%
COc1cccc(-c2ccc3ncnc(NCc4ccc5c(c4)OCO5)c3c2)c1 | -4.75%
O=C(NCCc1nc2ccccc2n1CCOc1cccc([N+](=O)[O-])c1)C1CCCCC1 | -5.42%
O=S(=O)(Nc1cnc2ccccc2c1)c1ccc(NCc2ccc(Br)cc2O)cc1 | 7.06%
Cc1ccnc(NC(=S)N2CC3CN(c4cccc(C(F)(F)F)c4)CC3C2)c1 (stereo not given) | -14.8%
